In the OligoGym collection:

molecular target: ZMAT5; assay: pooled miR-30 sensor sort-seq; sequence = guide strand; conditions: shRNA
Note: reference of the scale not given here.

| Sequence | sensor-assay potency score (higher = more potent) |
| --- | --- |
| TGCATCTCGGAACATGTCGTAC | -1.55 |
| TGTCGTACCAGACCTTCTTGGC | -0.415 |
| TCTCGCTCTGACATGTGGGAAA | -1.37 |
| TCTGACATGTGGGAAAATCTGC | -0.533 |
| TTGGAGCCAAAGTCGCACTGGC | -0.262 |
| TACCAGACCTTCTTGGCCTTGA | 0.178 |
| TTGTTCTGCTCATCCAGCAAGA | -0.992 |
| TACTGGAAGACAGTGGTTCTGA | 0.107 |
| ATGTCGTACCAGACCTTCTTGG | -1.05 |
| AAAATCTGCAGTTGGAGCCAAA | -1.1 |

molecular target: ZMYM3; assay: as above; conditions: shRNA

| Sequence | sensor-assay potency score (higher = more potent) |
| --- | --- |
| TTCTGTTTGACTTCCTTTGGAC | 0.00295 |
| TTTGTGACACACTTGAGCGTAG | 0.22 |
| TTACACAGGGTCTTGCACCAGA | 0.022 |
| TAGAACTTGACAGGGCAGCGGA | -0.668 |
| TTGGACTTCATCTCCACCTTGC | 0.519 |
| TACACTGGGATTAATGTCCAGA | -0.579 |
| TTGTCTGTGCTCTCCAAGGTAG | -0.839 |
| AAACAGGTCACAGTCTTCCAGG | -1.1 |
| TTGTTCAGTAGACACATCCTCA | 0.00931 |
| TTGTACAGCAGCACACAGCCTT | -0.282 |
| TTGACCACAGATCCCATCCTGC | -0.277 |
| TTGAGCTCAGCAGCTGAGCAGG | -1.2 |
